Experimental data as given in PubChem BioAssay (NCI).
Compounds without any hit were thinned out: in the full panel of roughly 83,000, 20% have a hit.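 Each cell line was grown in a 96-well plate and treated with one concentration of compound for 48 hours. Values below 10 were considered active.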 Activity calls are given as the source filed them.

Experiments:
Test in all cases: NCI-60 one-dose screen, 48 h (100 = growth as untreated, 0 = no growth, -100 = all killed)
Conditions in all cases: 10 µM unless noted
[1] = system: NCI-H23 lung
[2] = system: NCI-H226 lung
[3] = system: NCI-H322M lung
[4] = system: HOP-62 NSCLC
[5] = system: HOP-92 NSCLC
[6] = system: NCI-H522 lung
[7] = system: A549/ATCC NSCLC
[8] = system: 786-0 renal
[9] = system: COLO 205 colon
[10] = system: DU-145 prostate
[11] = system: K-562 leukemia
[12] = system: MALME-3M melanoma
[13] = system: MDA-MB-231 breast
[14] = system: RXF 393 renal
[15] = system: SF-268 CNS
[16] = system: SF-295 CNS
[17] = system: SF-539 CNS
[18] = system: M14 melanoma
[19] = system: UACC-257 melanoma
[20] = system: NCI-H460 lung

Measured: growth

NC(=O)NCC1CCCCC1
inactive: [1] 90.7% | [2] 102% | [3] 104% | [4] 112% | [5] 114% | [6] 93.3% | [7] 109% | [8] 101% | [9] 111% | [10] 104% | [11] 102% | [12] 99.3% | [13] 108% | [14] 101% | [15] 99.1% | [16] 93.1% | [17] 91.4% | [18] 104%

Cc1csc(-c2ccc3c(c2)COC3(CCCN(C)C)c2ccc(F)cc2)c1 (stereo not given)
active: [4] -64.4% | [6] -38.8% | [9] -69.1% | [11] -19.9% | [12] -71.9% | [19] -57.7% | [18] -70.3%
inactive: [1] 88.9% | [2] 95.8% | [3] 77% | [5] 34.3% | [7] 31.3% | [8] 61.8% | [10] 42.8% | [13] 44.3% | [14] 43.5% | [15] 57.2% | [16] 73.7% | [17] 73.9%

Cc1ccc(N(CC(=O)Nc2ccc(S(=O)(=O)N3CCC(N4CCCC4)CC3)cc2)S(=O)(=O)c2ccc(Cl)cc2)cc1
active: [8] -70.5% | [9] -60.5% | [10] 9.76% | [11] -44.9% | [12] -81.2% | [13] -42.9% | [14] -70.8% | [16] -64.5% | [17] -89.7% | [18] -68.8%
inactive: [1] 77.6% | [2] 64.7% | [3] 22.5% | [4] 67.6% | [5] 50.9% | [6] 44.2% | [7] 20.2% | [15] 34.8%

CCC(CC)C(=O)OC(C)COc1ccc(C(C)(C)C)cc1 (stereo not given)
inactive: [1] 105% | [2] 100% | [3] 109% | [4] 103% | [5] 92.6% | [6] 70.5% | [7] 69.2% | [8] 97.4% | [9] 124% | [10] 106% | [11] 87% | [12] 94.5% | [13] 108% | [14] 113% | [15] 99.1% | [16] 106% | [17] 109% | [19] 66.7% | [18] 96%

COc1ccc(NC(=S)N/N=C/c2ccccc2SSCCC(=O)OC[C@H]2O[C@H](O)[C@H](O)[C@@H](O)[C@@H]2O)cc1
inactive: [1] 67.2% | [2] 88.2% | [3] 52.5% | [4] 45.8% | [5] 104% | [6] 58.4% | [7] 55.1% | [8] 89.7% | [9] 100% | [10] 83.9% | [11] 51.6% | [12] 72.7% | [13] 71.1% | [14] 104% | [15] 61.1% | [16] 59.1% | [17] 91.7% | [19] 98.4% | [18] 47.8%

Cn1cc(-c2nc(-c3c[nH]c4ncccc34)cs2)c2ccccc21
inactive: [1] 63.4% | [2] 85.7% | [3] 52.6% | [4] 92.9% | [5] 42.6% | [6] 84% | [7] 90.6% | [8] 90.5% | [9] 85.9% | [10] 99.9% | [11] 65.5% | [13] 42.9% | [14] 84.3% | [15] 99.3% | [16] 98% | [17] 99.9% | [19] 95.5% | [18] 81.1%

CN1CCN(c2ccc3nc(-c4[nH]ncc4Nc4ncnc5[nH]ccc45)[nH]c3c2)CC1
active: [1] -1.38% | [2] -10.2% | [3] 1.88% | [4] -0.445% | [6] -4.39% | [8] 2.96% | [9] -59.8% | [10] 7.18% | [11] 7.3% | [12] -16.6% | [13] -13% | [14] -71.7% | [15] -9.53% | [16] -1.58% | [17] -43.6% | [18] 3.42%
inactive: [5] 26.9% | [7] 24% | [19] 11.7%

O=c1[nH]c(=S)[nH]c2nc[nH]c12
inactive: [1] 88.6% | [2] 99.8% | [3] 118% | [4] 86.9% | [5] 108% | [6] 100% | [7] 99.1% | [8] 91.6% | [9] 123% | [10] 107% | [11] 89.2% | [12] 112% | [13] 109% | [14] 79.5% | [15] 97.9% | [16] 106% | [17] 105% | [19] 96.6% | [18] 90.7%

COc1ccc(C(=O)/C=C/c2cc(-c3cc(OC)c(OC)c(OC)c3)n[nH]2)cc1OC
inactive: [1] 71.2% | [2] 20.8% | [5] 42.8% | [7] 31.3% | [19] 24.6%
active: [3] -42.4% | [4] -56.6% | [6] -78.5% | [8] -34.7% | [9] -65.7% | [10] 1.8% | [11] 3.36% | [12] -75.5% | [13] -4.03% | [14] -78.8% | [15] -20.1% | [17] -96.2% | [18] -7.08%

O=C1c2cccc3cccc(c23)C(=O)N1CC#Cc1ccc2c3c(cccc13)C(=O)N(CCN1CCNCC1)C2=O
inactive: [1] 73.7% | [2] 102% | [3] 98.6% | [4] 110% | [5] 87.7% | [6] 99.8% | [7] 109% | [9] 93.5% | [10] 99.5% | [14] 82.9% | [15] 93.8% | [16] 94.1% | [17] 10.2% | [19] 104% | [18] 101%
active: [8] -2.58% | [11] -15.3% | [12] -45% | [13] 7.95%

Cc1cc(C=O)c(C)c2c1[nH]c1ccccc12
active: [2] -21.9%
inactive: [1] 98.5% | [3] 97.7% | [4] 103% | [5] 88.7% | [6] 88.5% | [7] 99.2% | [8] 100% | [9] 110% | [10] 107% | [11] 97.8% | [13] 90.5% | [14] 117% | [15] 96.8% | [17] 95.9% | [19] 78.6% | [18] 105%

Oc1ccccc1/C=N\NC(=S)Nc1ccc(F)cc1
active: [18] -30.4%
inactive: [1] 30.4% | [2] 25.7% | [3] 30.1% | [4] 36.5% | [5] 46.4% | [6] 21.4% | [7] 22.1% | [8] 16.6% | [9] 50.3% | [10] 30.4% | [11] 14.9% | [13] 49% | [14] 20.1% | [15] 27.8% | [16] 11.6% | [17] 23.9% | [19] 15.4%

COC(=O)C(N)CSC(c1ccccc1)(c1ccccc1)c1ccccc1 (stereo not given)
inactive: [1] 45.5% | [2] 77.6% | [4] 44.6% | [5] 55.1% | [7] 31.3% | [8] 53.7% | [12] 31.8% | [15] 28.4%
active: [3] 9.37% | [20] 8.85% | [6] -43.6% | [10] -24.3% | [13] 3.44% | [14] 1.07% | [17] -11.7% | [18] -6.93%

COc1cccc(-c2nn(-c3ccccc3)cc2-c2ccnc(NCCCO)c2)c1
inactive: [1] 51.5% | [2] 69.2% | [3] 66% | [4] 27.1% | [5] 41.8% | [6] 18% | [7] 35.1% | [8] 48.7% | [9] 11.2% | [10] 63.8% | [12] 51.4% | [13] 38.4% | [14] 47.6% | [15] 53.7% | [16] 27.1% | [17] 33.5% | [18] 12.8%
active: [11] 8.63%

NC1=NN=C2N(N)C(=O)c3cnn(-c4ccccc4)c3N2c2nc(-c3ccccc3)cc(-c3ccccc3)c21
inactive: [1] 94.1% | [2] 87.4% | [3] 103% | [4] 96.8% | [5] 96.7% | [6] 74.9% | [7] 100% | [8] 104% | [9] 116% | [10] 108% | [11] 92.9% | [12] 120% | [13] 89.4% | [14] 138% | [15] 105% | [16] 94.6% | [17] 103% | [19] 108% | [18] 99.2%

O=C(N/N=C\c1ccccc1O)C1CC1
inactive: [1] 116% | [2] 104% | [3] 88.8% | [4] 105% | [20] 115% | [5] 90.8% | [6] 98.1% | [7] 102% | [8] 105% | [10] 108% | [11] 113% | [13] 103% | [14] 112% | [15] 98.7% | [16] 110% | [17] 110% | [19] 94.7% | [18] 109%

O=C(NC1=CC(=O)c2ccccc2C1=O)c1ccccc1
active: [5] -84.1% | [6] -48.8% | [11] -0.828% | [16] 4.13% | [19] -4.63%
inactive: [1] 18.7% | [2] 37.3% | [3] 57.9% | [4] 49.7% | [7] 23.8% | [8] 39.9% | [9] 48% | [10] 63.4% | [13] 16.9% | [14] 35.3% | [15] 39.3% | [17] 10.5% | [18] 33.9%
